The values below come from article PMC4336329 (PLoS ONE, 2015).

In all, about 310,000 compounds went through this assay and about 14,000 (4.5%) showed an effect of 50% or more. Effects have a minus sign here. The sample as a whole holds a higher share of strong results than the screen did.
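Note: peak tail current of the secondary pulse compared with the same well before compound.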

Sequence of human ether-à-go-go-related gene (hERG) potassium channel (Q12809 whole entry, looked up): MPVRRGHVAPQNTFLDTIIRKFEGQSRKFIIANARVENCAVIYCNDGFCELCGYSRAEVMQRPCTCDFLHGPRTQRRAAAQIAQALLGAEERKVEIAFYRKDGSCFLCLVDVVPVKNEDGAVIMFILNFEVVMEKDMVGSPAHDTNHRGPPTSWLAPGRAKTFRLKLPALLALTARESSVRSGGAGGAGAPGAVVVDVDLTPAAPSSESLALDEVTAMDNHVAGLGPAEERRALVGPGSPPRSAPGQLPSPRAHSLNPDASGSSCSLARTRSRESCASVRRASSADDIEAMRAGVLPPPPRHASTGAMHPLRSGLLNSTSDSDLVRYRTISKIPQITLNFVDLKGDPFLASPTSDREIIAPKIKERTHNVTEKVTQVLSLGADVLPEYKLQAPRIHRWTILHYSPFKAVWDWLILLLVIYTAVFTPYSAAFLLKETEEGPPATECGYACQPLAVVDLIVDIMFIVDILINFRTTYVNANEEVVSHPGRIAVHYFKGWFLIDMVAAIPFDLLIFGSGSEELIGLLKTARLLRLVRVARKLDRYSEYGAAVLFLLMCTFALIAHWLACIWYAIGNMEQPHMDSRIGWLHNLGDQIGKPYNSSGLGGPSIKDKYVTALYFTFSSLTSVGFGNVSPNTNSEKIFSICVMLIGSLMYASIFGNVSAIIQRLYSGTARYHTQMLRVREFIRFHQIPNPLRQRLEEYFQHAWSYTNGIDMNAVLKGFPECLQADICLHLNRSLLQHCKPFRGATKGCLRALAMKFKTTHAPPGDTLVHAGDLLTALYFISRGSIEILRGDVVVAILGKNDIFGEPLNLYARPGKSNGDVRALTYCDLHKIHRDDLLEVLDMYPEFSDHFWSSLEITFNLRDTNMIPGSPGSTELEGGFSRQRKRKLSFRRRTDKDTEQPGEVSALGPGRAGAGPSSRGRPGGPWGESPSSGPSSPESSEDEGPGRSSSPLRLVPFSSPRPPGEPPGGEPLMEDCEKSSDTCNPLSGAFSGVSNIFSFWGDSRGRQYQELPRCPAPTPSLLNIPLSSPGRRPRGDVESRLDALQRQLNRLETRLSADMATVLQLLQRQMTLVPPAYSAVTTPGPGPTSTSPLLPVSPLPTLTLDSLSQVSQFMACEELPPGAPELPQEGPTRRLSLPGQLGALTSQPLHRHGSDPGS

The assay addresses human ether-à-go-go-related gene (hERG) potassium channel (human, UniProt Q12809). The experiment in a line: primary screen, population patch clamp on CHO cells stably expressing hERG; higher = less effect of the substance.
On to `O=C(COc1ccc(/C=N/NC(=O)c2cc3ccccc3o2)cc1Cl)Nc1ccccc1`, for which the “hERG current change (%, negative = inhibition) at 10uM” value is 6.96%.
In the case of `COc1ccc(OC)c(N(CC(=O)NCCSCc2ccco2)S(=O)(=O)c2ccc(OC)c(OC)c2)c1`, the “hERG current change (%, negative = inhibition) at 10uM” value is recorded as -22.6%.
The value for `O=C(Nc1ccon1)C12CC3CC(C1)CC(n1cnc([N+](=O)[O-])n1)(C3)C2` was -50.5%.
The same measure for `O=C(Nc1ccnn1C1CCN(C2CCCC2)CC1)c1ccccc1Cl`: -45%.
The same measure for `O=C1NC(=O)/C(=C\c2ccccc2OCc2cccc([N+](=O)[O-])c2)N1`: -5.66%.
Turning to `O=C(Nc1ccc(Br)c(Br)c1)C1CCCO1` (centres unmarked), the “hERG current change (%, negative = inhibition) at 10uM” value came out at 3.39%.
As to `OCCN1CCN(c2ncnc3c2sc2nc(N4CCOCC4)c4c(c23)CCC4)CC1`, the “hERG current change (%, negative = inhibition) at 10uM” value worked out at -22.1%.
For `COc1cc(O)c(C(CCN2CCCCC2)c2ccc3c(c2)OCO3)c(OC)c1` (centres unmarked), the “hERG current change (%, negative = inhibition) at 10uM” value was -78.3%.
The value for `O=C(/C=C/c1ccco1)Nc1ccc(Oc2ccc(Cl)cc2)cc1` was 16.1%; that for `CN1CCc2ccc(NC(=O)c3ccc(C(F)(F)F)cc3)cc2C1` was -53.8%; that for `O=C(NCC1CCCO1)c1cn(Cc2ccccc2)nc1-c1ccccc1` (centres unmarked) was -0.0253%.
On to `CC1(C)O[C@@H]2CC3C4C[C@H](F)C5=CC(=O)C=CC5(C)C4C(O)CC3(C)[C@]2(C(=O)CO)O1` (some centres unmarked), for which the “hERG current change (%, negative = inhibition) at 10uM” value is 1.68%.
The value for `CC12CC3(C)CC(C)(C1)CC(C(=O)NC(=S)NC(C)(C)C)(C2)C3` was 13.3%.
The same measure for `CCOC(=O)c1cnc(SCC(=O)Nc2nnc(CC)s2)nc1N`: 8.46%; for `COc1ccc(CCN=Cc2c(C)[nH]n(-c3ccc([N+](=O)[O-])cc3)c2=O)cc1OC`: 16.4%; for `Cc1ccc(C(=O)N/C(=C/c2ccco2)C(=O)NCCCn2ccnc2)cc1`: -64.7%.
The value for `Cc1c(C)c2ccc(OCC(=O)N3CCN(c4ccccc4)CC3)cc2oc1=O` was -36.1%; that for `CCCn1c(N)c(Sc2ccc(C)cc2)c(=O)n(CCC)c1=O` was -14.3%; that for `Cc1ccc(C(=O)N/C(=C/c2cccnc2)C(=O)NCc2ccco2)cc1` was -41.7%.
For `CS(=O)(=O)Nc1ccccc1C(=O)N1CCOCC1`, the “hERG current change (%, negative = inhibition) at 10uM” value is recorded as 16.4%.
The same measure for `CCN(CC(=O)Nc1cccc(S(N)(=O)=O)c1)Cc1nc2ccccc2c(=O)[nH]1`: 3.49%; for `COc1ccc(-c2cc(N3CCCC3)n3ncnc3n2)cc1`: -64.5%.
The value for `COc1cc(CN2CCCC(C(=O)c3ccc(SC)cc3)C2)cc(Cl)c1O` (centres unmarked) was -72.8%.
The value for `CCCCOc1ccc(C(=O)CCN2CCCCC2)cc1.Cl` was -61.5%; that for `CN(C)S(=O)(=O)c1ccc(S(=O)(=O)N2CCN(CCC#N)CC2)cc1` was -1.43%.
In the case of `COc1ccc(NC(=O)CSc2nnc(-c3ccccc3)n2Cc2ccco2)cc1OC`, the “hERG current change (%, negative = inhibition) at 10uM” value was -34.6%.
